According to a collection of fitness landscapes (doi:10.1126/science.1257360):
Over roughly 140,000 sequences, “enrichment ratio after two sorts for PhoP signalling” has its median near 0; the highest 2% begin near 11. Shown is part of a subset that was picked to be rich in the highest values.

B1: PhoQ; a variant is named by its letters at X, in order, P23837 (parent)
chain: MKKLLRLFFPLSLRVRFLLATAAVVLVLSLAYGMVALIGYSVSFDKTTFRLLRGESNLFYTLAKWENNKLHVELPENIDKQSPTMTLIYDENGQLLWAQRDVPWLMKMIQPDWLKSNGFHEIEADVNDTSLLLSGDHSIQQQLQEVREDDDDAEMTHSVAVNVYPATSRMPKLTIVVVDTIPVELKSSYMVWSWFIYVLSANLLLVIPLLWVAAWWSLRPIEALAKEVRELEEHNRELLNPATTRELTSLVRNLNRLLKSERERYDKYRTTLTDLTHSLKTPLXXLQXXLRSLRSEKMSVSDAEPVMLEQISRISQQIGYYLHRASMRGGTLLSRELHPVAPLLDNLTSALNKVYQRKGVNISLDISPEISFVGEQNDFVEVMGNVLDNACKYCLEFVEISARQTDEHLYIVVEDDGPGIPLSKREVIFDRGQRVDTLRPGQGVGLAVAREITEQYEGKIVAGESMLGGARMEVIFGRQHSAPKDE

Variants of: B1
Assay: enrichment ratio after two sorts for PhoP signalling (ratio (wild type AVST 3.29)); higher = more functional
Conditions: with PhoP (E. coli)

Variant | enrichment ratio
TMFD | ≤ 0.25
AHCM | 9.33
THSS | 8.94
AKKL | ≤ 0.25
YGCL | 2.74
YHQH | ≤ 0.25
TTGF | 17.1
TTHI | 11.5
YTHI | ≤ 0.25
YTMF | 5.8
TTHN | 15.7
WIMF | ≤ 0.25
NVHI | ≤ 0.25
CTMF | 25.7
YTGF | ≤ 0.25
KSHN | ≤ 0.25
YTHN | ≤ 0.25
LTGF | ≤ 0.25
WRNH | ≤ 0.25
PTGD | ≤ 0.25
HQVK | ≤ 0.25
VNRG | ≤ 0.25
GRVA | ≤ 0.25

Variant | enrichment ratio
FSSR | ≤ 0.25
SFVK | ≤ 0.25
IYPH | ≤ 0.25
WNMY | ≤ 0.25
PTMF | ≤ 0.25
TKMF | 11.5
TTMS | 26.8
WIMS | ≤ 0.25
MEMF | 0.449
YTMS | ≤ 0.25
GTYD | ≤ 0.25
SAKT | ≤ 0.25
FGAP | ≤ 0.25
FCVG | ≤ 0.25
RGTF | ≤ 0.25
WISV | ≤ 0.25
TISV | 12.8
VHSV | ≤ 0.25
AISV | 15.9
ADSV | 4.14
RISV | ≤ 0.25
IHWP | ≤ 0.25
WMPW | ≤ 0.25

Variant | enrichment ratio
DDPW | ≤ 0.25
WIPR | ≤ 0.25
GRSL | ≤ 0.25
TCMD | ≤ 0.25
KCMH | ≤ 0.25
TCMS | 10.9
TCMH | 15.1
FCMA | 5.8
TCMI | 15
KCMA | ≤ 0.25
HCMH | ≤ 0.25
TCMV | 14.6
TCWV | 2.38
TCIV | ≤ 0.25
TCMA | 15.5
FRCS | ≤ 0.25
HLCG | ≤ 0.25
TQVV | 4.23
LDFE | ≤ 0.25
SIYM | 0.397
FWIR | ≤ 0.25
LPTL | ≤ 0.25
AFEF | ≤ 0.25

Variant | enrichment ratio
SVVF | ≤ 0.25
FPHE | ≤ 0.25
KCTG | ≤ 0.25
KSNV | ≤ 0.25
TCVG | ≤ 0.25
KCNV | ≤ 0.25
TCIG | ≤ 0.25
VCTG | 0.404
TCTG | 20
TCNV | 16.2
TCMG | 11.4
FCMF | 0.805
TCMF | 26.2
TYMF | ≤ 0.25
IPQW | ≤ 0.25
TEEP | ≤ 0.25
KVAI | ≤ 0.25
VSKE | ≤ 0.25
LVPE | ≤ 0.25
KFTM | ≤ 0.25
VECA | 3.45
FAFY | ≤ 0.25
SNSG | 10.7

Variant | enrichment ratio
GRCQ | ≤ 0.25
DDFY | ≤ 0.25
TGSW | ≤ 0.25
RFSN | 0.949
TCHP | ≤ 0.25
TCVC | ≤ 0.25
TCFK | ≤ 0.25
TCWG | ≤ 0.25
TCGG | 21.5
TCHQ | 23.4
WFIY | ≤ 0.25
HKKD | ≤ 0.25
VKAH | ≤ 0.25
AFQW | ≤ 0.25
SKFC | ≤ 0.25
SKIM | 20.9
SKAM | 28
SKGM | ≤ 0.25
SKSK | ≤ 0.25
SKSF | ≤ 0.25
SKRC | ≤ 0.25
SKSM | 14
SKIC | 30.5

Variant | enrichment ratio
SKPM | ≤ 0.25
SKRM | ≤ 0.25
HKSM | ≤ 0.25
AFGE | ≤ 0.25
KDQH | ≤ 0.25
EESA | ≤ 0.25
NRWG | ≤ 0.25
FGTG | ≤ 0.25
MKMF | ≤ 0.25
TNYM | 1.85
AGGW | 0.253
AIGW | 11.4
VHGW | ≤ 0.25
AHGW | ≤ 0.25
ANGW | 11.4
NVGW | ≤ 0.25
AVGD | ≤ 0.25
ANHW | ≤ 0.25
AVGW | 12.2
RGVW | ≤ 0.25
GKNA | ≤ 0.25
CIQI | ≤ 0.25
VWKV | ≤ 0.25

Variant | enrichment ratio
QAIG | ≤ 0.25
WRVK | ≤ 0.25
MGMW | ≤ 0.25
MGME | 13
MGTG | ≤ 0.25
MGMY | ≤ 0.25
MGMG | 42.5
MGWG | 0.67
LMNI | ≤ 0.25
TSSL | 13.7
VRSL | ≤ 0.25
KSSL | ≤ 0.25
QSSL | 9.11
NSSL | ≤ 0.25
SSSL | 12.5
FSSL | ≤ 0.25
SDSL | 0.277
ASSL | 11.7
